Compound activity from PubChem BioAssay.
proKLK7 act: activators of human kallikrein-7 zymogen | P49862 | purified proKLK7, EDANS-DABCYL substrate fluorescence; 100% is mature enzyme control, 0% vehicle | activation, % at 7 µM | 370,000 tested, 0.9% active;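 active = activation above the mean of all tested compounds plus 3 SD, computed per campaign excluding outliers beyond control limits, cut at about 13% in these data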
Target sequence (P49862 whole entry, looked up): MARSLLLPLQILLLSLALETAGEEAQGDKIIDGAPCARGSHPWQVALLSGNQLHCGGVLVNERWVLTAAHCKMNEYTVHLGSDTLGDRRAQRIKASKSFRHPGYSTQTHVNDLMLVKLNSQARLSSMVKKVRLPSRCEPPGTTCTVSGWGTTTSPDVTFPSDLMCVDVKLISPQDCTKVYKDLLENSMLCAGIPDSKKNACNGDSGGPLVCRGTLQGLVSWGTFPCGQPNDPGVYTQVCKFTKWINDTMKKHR
bovine MsrA act: activators of bovine methionine sulfoxide reductase A. purified bovine MsrA, absorbance read-out. activation, % at 10.6 µM. 360,000 tested, 0.3% active; in the data active = activation above about 7.5%
SMARCA2 activ: SMARCA2 function activation, primary screen; MG213 cells, MMTV-luciferase reporter, dexamethasone, overnight; activation, % at 9.1 µM; 370,000 tested, 1% active; AID 652017; in the data active = activation above about 7.8%
MsrA inh: inhibits bovine methionine sulfoxide reductase A; 360,000 tested, 0.75% active; purified bovine MsrA, absorbance read-out; inhibition, % at 15.5 µM; in the data active = inhibition above about 4.5%
proKLK7 act conf: confirmation of human kallikrein-7 zymogen activators; shares compounds with proKLK7 act; activation, % at 7 µM; 3,200 tested, 68% active; purified proKLK7, EDANS-DABCYL substrate fluorescence; scaled: vehicle 0, mature enzyme 100;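 active = activation, as change over the incubation, above the mean of all tested compounds plus 3 SD, cut at about 13% in these data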
EDANS interfere: optically interferes with EDANS-DABCYL signal, flagging KLK7 hits; shares compounds with proKLK7 act; EDANS-DABCYL substrate fluorescence interference, no enzyme, 4 h; solvent 0%, active enzyme control 100%; activation, % at 7 µM; 3,200 tested, 80% active;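 active = activation above the all-compound mean plus 3 SD, ignoring values outside control-based bounds, cut at about 4.8% in these data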;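 also: value is the 4 h activation minus the activation read at time zero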
EDANS interf: optically interferes with EDANS-DABCYL fluorescence, kallikrein-7 activator counter-screen | shares compounds with proKLK7 act | EDANS-DABCYL peptide fluorescence interference, no enzyme | EC50, µM | 250 tested, 20% active;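 active = compounds that raise the fluorescence signal in this interference counterscreen, with EC50 at or below 10 µM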;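 also: intact quenched peptide substrate alone read at 355 nm excitation and 520 nm emission; signal is fluorescence gain from T0 to T4 after four hours at room temperature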
Of the large screens only hits and unclear results are named; the others gave an inactive call (follow-up assays come after a bar, where shown). Hits are enriched below; roughly 2.8% of the tested compounds scored in any of these assays.

CCOC1=C2[C@@H](CN(S(=O)(=O)c3ccc(C)cc3)[C@H]2c2ccccc2Cl)[C@H]2C(=O)N(C)C(=O)[C@H]2C1	none
Cc1cccn2c(=O)c3cc(C(=O)N4CCOCC4)n(C)c3nc12	proKLK7 act 20 | proKLK7 act conf 46 | EDANS interfere 35 | EDANS interf inactive
COc1cccc2cccc(/C=N/n3cnnc3)c12	proKLK7 act 15 | proKLK7 act conf 15 | EDANS interfere 10 | EDANS interf inactive
CC(C)OCCCn1c(=N)c(C(N)=S)cc2c(=O)n3ccccc3nc21	proKLK7 act 22 | proKLK7 act conf inactive | EDANS interfere 4.3
Nc1nc(N)c2nc(-c3ccccc3)c(N)nc2n1	proKLK7 act 60 | proKLK7 act conf 67 | EDANS interfere 74
Cc1oc(/C=N/NC(=O)CC2(C)OCCO2)cc1Br	none
COc1cc2cc(CN(CCCN3CCOCC3)Cc3nnnn3Cc3ccccc3)c(=O)[nH]c2cc1OC	proKLK7 act 15 | proKLK7 act conf inactive | EDANS interfere inactive
COc1cc2c(cc1OC)CN(C(=O)CSc1n[nH]c(N)n1)CC2	proKLK7 act 18 | proKLK7 act conf inactive | EDANS interfere inactive
COc1ccc(-c2coc3c(CN4CCCCC4C)c(O)ccc3c2=O)cc1 (stereo not given)	proKLK7 act 46 | proKLK7 act conf 69 | EDANS interfere 58
CC(=O)Oc1cc(OC(C)=O)c2c(=O)c(-c3ccc4c(c3)OCCCO4)c(C)oc2c1	proKLK7 act 29.5 | proKLK7 act conf 169.0 | EDANS interfere 137.3
Cc1ccc(C2CCC3(CCC(=O)N3CCOC(=O)Nc3ccc(F)cc3)CC2)cc1 (stereo not given)	none (no result: bovine MsrA act, MsrA inh)
Cc1cc(=O)oc2c(CN3CCC(C)CC3)c(O)c(Cl)cc12	proKLK7 act 70 | proKLK7 act conf 65 | EDANS interfere 66
CC[C@H](C)[C@H]1CNC(=O)C(=O)N1CC1CCN(CC(C)C)CC1	none (no result: bovine MsrA act)
O=C(c1ccco1)N1CCN(Cc2cc(=O)oc3cc(O)ccc23)CC1	proKLK7 act 90 | proKLK7 act conf 57 | EDANS interfere 68
Nc1cccc2c1C(=O)N(CCOc1ccccc1F)C2=O	proKLK7 act 47 | proKLK7 act conf 72 | EDANS interfere 78
CCc1cccc2c(C(=O)CN3C(=O)NC4(CCCCC4)C3=O)c[nH]c12	none
NC(=O)NN=C1CCN2CCCc3cccc1c32	proKLK7 act 30 | proKLK7 act conf 51 | EDANS interfere 55
O=C(Cc1cc(=O)oc2cc(O)ccc12)N[C@@H](Cc1c[nH]c2ccccc12)C(=O)O	proKLK7 act 15.7 | proKLK7 act conf 90.5 | EDANS interfere 90.2
COc1ccc2nc3cc(Cl)ccc3c(C#N)c2c1	none
CC1CN(Cc2c(O)ccc3c(=O)c(-c4ccccc4)coc23)CC(C)O1 (stereo not given)	proKLK7 act 82 | proKLK7 act conf 27 | EDANS interfere 26
O=C(NCCc1cn2cccnc2n1)C1CCC(=O)N(Cc2ccccc2F)C1 (stereo not given)	proKLK7 act 35 | proKLK7 act conf 27 | EDANS interfere 24
COc1ccc(/C=C/C(=O)NCc2ccc3c(c2)OCO3)cc1OC	none
CC(=O)c1cc(-c2cc(C(F)(F)F)cc(C(F)(F)F)c2)c(=O)n2c1CCC2	none (no result: bovine MsrA act, MsrA inh)
CCOC(=O)c1[nH]c2cc(OC)c(OC)cc2c1NC(=O)CCN1CCSCC1	proKLK7 act 16 | proKLK7 act conf inactive | EDANS interfere 8.7
c1csc(CNc2nc(Oc3ccncc3)c3sccc3n2)c1	proKLK7 act 17 | proKLK7 act conf inactive | EDANS interfere 12
CCCC(=O)N1CCC1(C)C(=O)Nc1ccc(-n2cccc2)cc1 (stereo not given)	none (no result: proKLK7 act, SMARCA2 activ, MsrA inh)
CC(=O)N=c1c(C#N)cc2c(=O)n3ccccc3nc2n1CCCOC(C)C	proKLK7 act 35 | proKLK7 act conf inactive | EDANS interfere inactive
COc1ccc2c(c1OC)C(=O)N(c1cccc(C)c1)C2	none
COc1c2ccoc2nc2c(OC)c(OCC(OC(C)=O)C(C)(C)O)ccc12 (stereo not given)	proKLK7 act 18 | proKLK7 act conf 13 | EDANS interfere 13
Cc1ccc(S(=O)(=O)CCC(=O)Oc2ccc3c(C)cc(=O)oc3c2)cc1	proKLK7 act 24.3 | proKLK7 act conf 123.3 | EDANS interfere 108.7
COc1ccc(/C=C2\SC(N3CCc4ccccc4C3)=NC2=O)cc1	none
c1ccc(CNc2nc(-c3cccnc3)nc3ccccc23)cc1	none
COc1ccc(-c2ccnc3ncnn23)cc1	proKLK7 act 33 | proKLK7 act conf 27 | EDANS interfere 35
O=C(NCc1nnc(SCC(=O)N2CCCC2)o1)c1ccccc1F	proKLK7 act 62 | proKLK7 act conf inactive | EDANS interfere inactive
CCc1cc2c(=O)c(-c3ccc4c(c3)OCCO4)coc2c(CN2CCCCC2C)c1O (stereo not given)	proKLK7 act 16 | proKLK7 act conf inactive | EDANS interfere inactive
COC(=O)[C@]12C[C@H](CC(=O)NCC3CCCCC3)C(=O)N(Cc3ccco3)C1=C[C@H](C1CCCC1)O[C@@H]2C	none (no result: bovine MsrA act, MsrA inh)
COc1ccc2cc3cc(C(=O)Nc4cc(OC)c(OC)c(OC)c4)oc3nc2c1	none
CCCNC(=O)C1(C)CCN(CCS(=O)(=O)c2ccc(C)cc2)C1 (stereo not given)	none
O=C(Nc1ccc(C(=O)O)cc1)/C(=C\c1ccco1)NC(=O)c1ccc(Br)o1	none
CCOCCCNc1nc2nc3ccc(C)cn3c(=O)c2cc1C(=O)NCC1CCCO1 (stereo not given)	proKLK7 act 55.0 | proKLK7 act conf 16.5 | EDANS interfere 25.8
COc1ccc(NC(=S)Nc2cc(C)[nH]n2)cc1Cl	none
O=C(Nc1ccc2c(c1)OCO2)Nc1ccc2c(c1)OCO2	none
O=C(CSc1nnc(Cc2ccccc2)o1)c1ccc(F)cc1	none
O=c1c(-c2ccccc2)coc2c(CN3CCCCC3)c(O)ccc12	proKLK7 act 38 | proKLK7 act conf 65 | EDANS interfere 63
Cc1cc(=O)oc2cc(O)ccc12	proKLK7 act 99.5 | proKLK7 act conf 62.6 | EDANS interfere 64.0
CCOC(=O)[C@@]12CCC3=C1N(CCC3)C(=O)[C@H](CC(=O)NCc1ccc(C)o1)C2	none (no result: bovine MsrA act, MsrA inh)
c1ccc(-c2nc3cc4ccccc4cc3[nH]2)nc1	none
Cc1ccc(Cc2c(-c3ccc(C#N)cc3)nc3c4ccccc4ccn23)cc1	none
COc1ccc(OC)c(/C=C/C(=O)OCC(=O)NCc2ccco2)c1	proKLK7 act 23 | proKLK7 act conf 17 | EDANS interfere 14 | EDANS interf inactive
Cc1ccc2nc3c(cc(C(=O)NCCCn4ccnc4)n3C)c(=O)n2c1	proKLK7 act 67 | proKLK7 act conf 62 | EDANS interfere 79
Cc1c(NC(=S)N/N=C/c2ccc([N+](=O)[O-])cc2O)c(=O)n(-c2ccccc2)n1C	none
